Screens as filed in PubChem BioAssay.
Rows were chosen to be rich in hits. Some 3.7% of all compounds tested hit in one or more screens of this group.
Tau fibril FP – inhibitors of human tau fibril formation | P10636 | K18 P301L tau heparin fibrillization, Alexa594 FP, 6 h | Potency, µM (titrated, usually from 57.7 µM), inactives show at the top dose activity, negative = inhibition, most hits filed as inhibitors | 0.39% of 280,000 active; also: % is scaled to controls: 0 for no effect and ±100 for the full control effect; nearly all actives have a fitted effect of over 55% in size
Target sequence (P10636 561-689 P618L limits assumed): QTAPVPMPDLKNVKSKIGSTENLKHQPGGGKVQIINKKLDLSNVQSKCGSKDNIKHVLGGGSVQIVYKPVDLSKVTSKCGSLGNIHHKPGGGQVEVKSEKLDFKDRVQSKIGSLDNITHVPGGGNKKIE
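Compound effects on tau fibrillization are measured by Alexa 594 fluorescence polarization (ex 555, em 632 nm). K18 P301L tau is used at 15 uM with 0.24 uM labeled tracer, and 20 uM heparin induces aggregation over 6 hr at 37 C.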
HTT ATP protect – protects HTT-Q103 PC12 cells, measured by ATP. Potency, µM (series often up to 56.4 µM), without a hit: cytoprotection (ATP increase), most hits filed as activators. PC12 HTT-Q103 induced, cytoprotection, ATP luminescence, 40 h. 0.14% of 230,000 active. AID 1471; also: % of control where 0% means no effect; nearly all actives have a fitted effect of over 45% in size
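Compounds were screened for protection of PC12 cells against cell death after tebufenozide induction (100 nM final) of mutant Huntingtin exon 1 (Q103) fused to GFP.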
Tau fluor counter – counter-screen for tau fibril formation inhibitors; tau K18 P301L Alexa594 fluorescence, heparin fibrillization; Potency, µM (doses to about 57.7 µM), inactives show at the top dose activity change, negative = decrease; 0.93% of 280,000 active; also: % is scaled to controls: 0 for no effect and ±100 for the full control effect; nearly all actives have a fitted effect of over 55% in size
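Human tau K18 P301L (15 uM unlabeled, 0.24 uM Alexa 594-labeled) in 100 mM sodium acetate pH 7 with 20 uM heparin, 6 hr at 37 C. ThT 30 uM added, 1 hr ambient; Alexa 594 FP and total fluorescence read at 555/632 nm.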
Tau fibril ThT – tau fibrillization inhibition (ThT binding). recombinant tau K18 P301L (four-repeat tau fragment), heparin-induced fibrillization, ThT fluorescence. Potency, µM (top dose mostly 57.4 µM), for inactives: at the top dose activity, negative = inhibition, actives largely listed as inhibitors. 2.1% of 270,000 active; also: % is scaled to controls: 0 for no effect and ±100 for the full control effect; nearly all actives have a fitted effect of over 55% in size
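Heparin-induced (20 uM) aggregation of recombinant human K18 P301L tau, 15 uM unlabeled with 0.24 uM labeled, pH 7 acetate buffer, 6 hr at 37 C with compound. Fibrils quantified by 30 uM ThT fluorescence after 1 hr ambient incubation.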
HTT aggregate – reduces HttQ103-GFP aggregates in PC12 cells. 1.1% of 220,000 active. Potency, µM (series often up to 46.1 µM), for the others: at the highest dose activity change, negative = inhibition, actives largely listed as inhibitors. PC12 HttQ103-GFP aggregates, Acumen cytometry, 40 h. AID 1688; also: % is scaled to controls: 0 for no effect and ±100 for the full control effect; nearly all actives have a fitted effect of over 60% in size
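PC12/HTTQ103-GFP, ecdysone-inducible; teb 100 nM; cpd qHTS titration; GFP aggregates read on laser cytometer, Ex 488/Em 500-530 nm.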
Active calls of the source: *; [ ] = another dose, or the depositor's remark. Calls follow the shape of the dose curve; as a rule, active = well fitted curve in the direction sought with a large enough effect; inconclusive = small, poorly fitted or top-dose-only effect, or another doubt; inactive = no such curve, though single readings can be large; an effect the other way counts as inactive or inconclusive. Potency is read from the fitted curve at half-maximal effect.

What do the screens show for `O=c1cc(C(Cl)(Cl)Cl)oc2c1ccc1ccccc12`?
Tau fibril FP: -9%; HTT ATP protect: -76%; Tau fluor counter: -9%; Tau fibril ThT: inconclusive; HTT aggregate: 7.1µM*

Results for O=C1N=c2ccccc2=C1c1c(O)n(-c2cccc(F)c2)[nH]c1=O ?
Tau fibril FP: inconclusive; Tau fluor counter: -25%; Tau fibril ThT: 14µM*; HTT aggregate: 7%

What do the screens show for `O=C(CN1C(=O)C2(SCC(=O)N2c2ccc(F)c(F)c2)c2ccccc21)NCCc1ccccc1` (stereo unspecified)?
Tau fibril FP: -2%; Tau fluor counter: -10%; Tau fibril ThT: 12%

What do the screens show for `COc1cc2[nH]c3c(Cl)ncnc3c2cc1OC`?
Tau fibril FP: 1%; HTT ATP protect: -24%[10 µM]; Tau fluor counter: -16%; Tau fibril ThT: inconclusive; HTT aggregate: 17%

Results for C/C(=N/NC(=O)c1ccncc1)c1cc2ccc(O)cc2oc1=O ?
Tau fibril FP: 6%; HTT ATP protect: 22%[10 µM]; Tau fluor counter: 2%; Tau fibril ThT: inconclusive; HTT aggregate: 13µM*

How did Cc1cc([N+](=O)[O-])ccc1N=Nc1c(N)[nH]n(-c2ccccc2)c1=O do in these assays?
Tau fibril FP: inconclusive; Tau fluor counter: inconclusive; Tau fibril ThT: 16µM*; HTT aggregate: -4%

Results for C(=C\c1ccco1)/c1ccc2ccccc2n1 ?
Tau fibril FP: inconclusive; HTT ATP protect: 13%[10 µM]; Tau fluor counter: -22%; Tau fibril ThT: 32µM*; HTT aggregate: -9%[9.22 µM]

Results for O=S(=O)(Cc1ccccc1)c1nnnn1-c1ccccc1 ?
Tau fibril FP: -10%; HTT ATP protect: inconclusive; Tau fluor counter: -3%; Tau fibril ThT: inconclusive

What do the screens show for `COc1ccc(Nc2cc(C)c3cc(NC(=O)Cc4c(F)cccc4Cl)ccc3n2)cc1`?
Tau fibril FP: inconclusive; Tau fluor counter: 7.9µM*[quencher]; Tau fibril ThT: inconclusive

How did Cc1cccc(OCC(=O)Nc2ccc(N3CCCC3)cc2)c1C do in these assays?
Tau fibril FP: 10%; HTT ATP protect: -3%[10 µM]; Tau fluor counter: inconclusive; Tau fibril ThT: 14µM*; HTT aggregate: -7%

How did COc1ccccc1NC(=O)Cc1csc(NC(=S)Nc2ccccc2)n1 do in these assays?
Tau fibril FP: inconclusive; HTT ATP protect: 15%; Tau fluor counter: inconclusive; Tau fibril ThT: 0%; HTT aggregate: -24%

How did Cc1ccccc1NC(=S)NCc1ccccc1 do in these assays?
Tau fibril FP: 3%; HTT ATP protect: 5.6µM*; Tau fluor counter: 2%; Tau fibril ThT: 1%; HTT aggregate: inconclusive

Results for O=C(N/N=C/c1ccc(-c2ccccc2[N+](=O)[O-])o1)c1cccnc1 ?
Tau fibril FP: inconclusive; HTT ATP protect: 10%[10 µM]; Tau fluor counter: -24%; Tau fibril ThT: 7.1µM*; HTT aggregate: -6%

What do the screens show for `NC(=S)N/N=C/c1ccc(-c2ccc([N+](=O)[O-])cc2)o1`?
Tau fibril FP: inconclusive; HTT ATP protect: 21%[10 µM]; Tau fluor counter: inconclusive; Tau fibril ThT: 7.9µM*; HTT aggregate: 17%

How did COc1ccc(C2C(C(C)=O)=C(C)N=c3s/c(=C\c4cc(C)n(C)c4C)c(=O)n32)c(OC)c1 (stereo unspecified) do in these assays?
Tau fibril FP: 5%; HTT ATP protect: 9%; Tau fluor counter: inconclusive; Tau fibril ThT: inconclusive; HTT aggregate: inconclusive

How did CCC(=O)OC1(C)C(=O)C=C2C=C(CCCNC(=O)OC(C)(C)C)OC=C2C1=O (stereo unspecified) do in these assays?
Tau fibril FP: 4%; HTT ATP protect: 14%; Tau fluor counter: -6%; Tau fibril ThT: -2%

What do the screens show for `O=C(CN1CCCN(Cc2ccccc2Cl)S1(=O)=O)NCc1ccccc1`?
Tau fibril FP: 4%; Tau fluor counter: -1%; Tau fibril ThT: 13%

Results for Cc1ccc(C)c(-n2nnnc2Sc2nnnn2-c2ccccc2)c1 ?
Tau fibril FP: 6%; HTT ATP protect: -88%[10 µM]; Tau fluor counter: -2%; Tau fibril ThT: 0%; HTT aggregate: 20µM*

What do the screens show for `CC(C)=C1CCC(C)CC1=O` (stereo unspecified)?
HTT ATP protect: 6%

Results for Cc1cccc(Sc2ccc([N+](=O)[O-])cc2[N+](=O)[O-])n1 ?
Tau fibril FP: -5%; Tau fluor counter: inconclusive; Tau fibril ThT: inconclusive; HTT aggregate: inconclusive

How did CCc1ccc2oc(-c3cc(N)ccc3Cl)nc2c1 do in these assays?
Tau fibril FP: 10%; HTT ATP protect: -86%[10 µM]; Tau fluor counter: 14µM*[quencher]; Tau fibril ThT: inconclusive; HTT aggregate: 2%

Results for O=C(Nc1nnc(C2CC2)o1)c1ccc(S(=O)(=O)N2CCCc3ccccc32)cc1 ?
Tau fibril FP: 9%; HTT ATP protect: -17%; Tau fluor counter: -8%; Tau fibril ThT: -3%; HTT aggregate: 11µM*

What do the screens show for `COc1ccc2nc3cc(Cl)ccc3c(Nc3cc(C(C)C)c(O)cc3C)c2c1`?
Tau fibril FP: inconclusive; HTT ATP protect: -18%[10 µM]; Tau fluor counter: 7.1µM*[quencher]; Tau fibril ThT: 5µM*; HTT aggregate: -10%[9.22 µM]

Results for Clc1cccc(/C(Cc2nc3ccccc3[nH]2)=N\Nc2ccccc2)c1 ?
Tau fibril FP: inconclusive; HTT ATP protect: -34%[10 µM]; Tau fluor counter: 7.1µM*[quencher]; Tau fibril ThT: inconclusive; HTT aggregate: 13%

Results for CC[C@H](CN(C)C)C(=O)c1ccco1 ?
HTT ATP protect: -4%[10 µM]

What do the screens show for `O=C(O)C(Cc1ccccc1)N1C(=O)/C(=C/C=C/c2ccco2)SC1=S` (stereo unspecified)?
Tau fibril FP: inconclusive; HTT ATP protect: 19%[10 µM]; Tau fluor counter: inconclusive; Tau fibril ThT: 7.9µM*; HTT aggregate: -10%[9.22 µM]

How did CCCOc1cccc(C(=O)N(Cc2sccc2C)C2CCS(=O)(=O)C2)c1 (stereo unspecified) do in these assays?
Tau fibril FP: -3%; Tau fluor counter: -19%; Tau fibril ThT: -12%

What do the screens show for `COc1ccc(N2CSC3=C(C#N)C(c4cccc(OC)c4OC)CC(=O)N3C2)cc1` (stereo unspecified)?
Tau fibril FP: inconclusive; HTT ATP protect: -19%; Tau fluor counter: -25%; Tau fibril ThT: 18µM*; HTT aggregate: 11%

Results for Cc1ccc(-c2csc(NC(=O)c3cccc([N+](=O)[O-])c3)n2)cc1 ?
Tau fibril FP: -7%; HTT ATP protect: -21%; Tau fluor counter: -24%; Tau fibril ThT: -10%; HTT aggregate: 15%
